# Results as given in article PMC8384837, “Expanding the binding specificity for RNA recognition by a PUF domain”.
# Changes are numbered by the printed parent chain.
# Legend:
# Assay in all cases: yeast three-hybrid, YBZ-1, SC-Leu-His + 0.5 mM 3-AT, 4 days
# Details in all cases: tags: N-Gal4 AD-HA kept; label: inside an RPR1-promoter hybrid RNA with tandem MS2 sites; ssRNA
# [1] = target: PUM1 PUF domain R1-QWR (Homo sapiens, UniProt Q14671 828-1176, S863Q;R864W;Q867R)
# Summary of the method: (§1)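 A centromeric plasmid in strain YBZ-1 co-expressed Pumilio-1 PUF domain libraries, randomized at the three base-contacting residues of each repeat, with matching RNA elements; the strain carries a LexA–MS2 coat fusion and a HIS3 reporter. After four days on SC-Leu (input) or SC-Leu-His + 0.5 mM 3-AT (selection), the repeat regions were PCR-amplified and Illumina-sequenced. The interaction score is the log change in variant frequency from input to selection, using log2 and a pseudocount of 1 where absent.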
# [2] = target: T1, PUM1 PUF domain R6-PFE (Homo sapiens, UniProt Q14671 828-1176, N1043P;Y1044F;Q1047E)
# T1 sequence: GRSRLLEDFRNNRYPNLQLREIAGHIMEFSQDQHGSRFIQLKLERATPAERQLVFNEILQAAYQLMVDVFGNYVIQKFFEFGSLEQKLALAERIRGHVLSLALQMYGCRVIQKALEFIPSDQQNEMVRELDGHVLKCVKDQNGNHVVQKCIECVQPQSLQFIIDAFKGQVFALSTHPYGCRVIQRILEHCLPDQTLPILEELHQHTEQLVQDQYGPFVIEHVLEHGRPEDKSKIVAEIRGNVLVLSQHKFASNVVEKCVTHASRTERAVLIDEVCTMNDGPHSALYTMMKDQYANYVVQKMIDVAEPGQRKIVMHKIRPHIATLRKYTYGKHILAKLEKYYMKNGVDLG
# Summary of the method: as §1
# [3] = target: PUM1 PUF domain R7-KCQ (Homo sapiens, UniProt Q14671 828-1176, S1079K;N1080C;E1083Q)
# Summary of the method: as §1
# [4] = target: PUM1 PUF domain R7-KRV (Homo sapiens, UniProt Q14671 828-1176, S1079K;N1080R;E1083V)
# Summary of the method: as §1
# [5] = target: PUM1 PUF domain R5-KFR (Homo sapiens, UniProt Q14671 828-1176, C1007K;R1008F;Q1011R)
# Summary of the method: as §1
# [6] = target: PUM1 PUF domain R5-RMR (Homo sapiens, UniProt Q14671 828-1176, C1007R;R1008M;Q1011R)
# Summary of the method: as §1
# [7] = target: PUM1 PUF domain R3-WWD (Homo sapiens, UniProt Q14671 828-1176, C935W;R936W;Q939D)
# Summary of the method: as §1
# [8] = target: PUM1 PUF domain R3-RAP (Homo sapiens, UniProt Q14671 828-1176, C935R;R936A;Q939P)
# Summary of the method: as §1
# [9] = target: PUM1 PUF domain R5-DYD (Homo sapiens, UniProt Q14671 828-1176, C1007D;R1008Y;Q1011D)
# Summary of the method: as §1
# [10] = target: PUM1 PUF domain R4-SNA (Homo sapiens, UniProt Q14671 828-1176, N971S;H972N;Q975A)
# Summary of the method: as §1
# [11] = target: T2, PUM1 PUF domain R6-FWG (Homo sapiens, UniProt Q14671 828-1176, N1043F;Y1044W;Q1047G)
# T2 sequence: T1 sequence with P216F, F217W, E220G
# Summary of the method: as §1
# [12] = target: PUM1 PUF domain R4-MPH (Homo sapiens, UniProt Q14671 828-1176, N971M;H972P;Q975H)
# Summary of the method: as §1
# [13] = target: T3, PUM1 PUF domain R6-GFQ (Homo sapiens, UniProt Q14671 828-1176, N1043G;Y1044F)
# T3 sequence: T1 sequence with P216G, E220Q
# Summary of the method: as §1
# [14] = target: PUM1 PUF domain R8-RWE (Homo sapiens, UniProt Q14671 828-1176, N1122R;Y1123W;Q1126E)
# Summary of the method: as §1
# [15] = target: T4, PUM1 PUF domain R6-TWK (Homo sapiens, UniProt Q14671 828-1176, N1043T;Y1044W;Q1047K)
# T4 sequence: T1 sequence with P216T, F217W, E220K
# Summary of the method: as §1
# [16] = target: PUM1 PUF domain R5-NRV (Homo sapiens, UniProt Q14671 828-1176, C1007N;Q1011V)
# Summary of the method: as §1
# [17] = target: PUM1 PUF domain R7-ENS (Homo sapiens, UniProt Q14671 828-1176, S1079E;E1083S)
# Summary of the method: as §1
# [18] = target: PUM1 PUF domain R8-KKV (Homo sapiens, UniProt Q14671 828-1176, N1122K;Y1123K;Q1126V)
# Summary of the method: as §1
# [19] = target: PUM1 PUF domain R4-QFL (Homo sapiens, UniProt Q14671 828-1176, N971Q;H972F;Q975L)
# Summary of the method: as §1
# [20] = target: PUM1 PUF domain R5-KSI (Homo sapiens, UniProt Q14671 828-1176, C1007K;R1008S;Q1011I)
# Summary of the method: as §1
sequence,measurement,setting,value
GGCUAGAACUAGUGGAUCCCCCGGCGCCCGGCGGCUCGAGCCCGGGUAAGUGUAAAUUGUCUGCAUGCCGCCGGGCGCCAUGCCUGCAGGUCGACUCUAGAAAACAUG,binding signal,[1],3.12 log2 enrichment (interaction score)
GGCUAGAACUAGUGGAUCCCCCGGCGCCCGGCGGCUCGAGCCCGGGUAAGUGGAAAUAGUCUGCAUGCCGCCGGGCGCCAUGCCUGCAGGUCGACUCUAGAAAACAUG,binding signal,[2],2.11 log2 enrichment (interaction score)
GGCUAGAACUAGUGGAUCCCCCGGCGCCCGGCGGCUCGAGCCCGGGUAAGUCUAAAUAGUCUGCAUGCCGCCGGGCGCCAUGCCUGCAGGUCGACUCUAGAAAACAUG,binding signal,[3],4.46 log2 enrichment (interaction score)
same,binding signal,[4],5.35 log2 enrichment (interaction score)
GGCUAGAACUAGUGGAUCCCCCGGCGCCCGGCGGCUCGAGCCCGGGUAAGUGUUAAUAGUCUGCAUGCCGCCGGGCGCCAUGCCUGCAGGUCGACUCUAGAAAACAUG,binding signal,[5],4.62 log2 enrichment (interaction score)
same,binding signal,[6],2.49 log2 enrichment (interaction score)
GGCUAGAACUAGUGGAUCCCCCGGCGCCCGGCGGCUCGAGCCCGGGUAAGUGUAAGUAGUCUGCAUGCCGCCGGGCGCCAUGCCUGCAGGUCGACUCUAGAAAACAUG,binding signal,[7],5.41 log2 enrichment (interaction score)
GGCUAGAACUAGUGGAUCCCCCGGCGCCCGGCGGCUCGAGCCCGGGUAAGUGUAAUUAGUCUGCAUGCCGCCGGGCGCCAUGCCUGCAGGUCGACUCUAGAAAACAUG,binding signal,[8],3.87 log2 enrichment (interaction score)
GGCUAGAACUAGUGGAUCCCCCGGCGCCCGGCGGCUCGAGCCCGGGUAAGUGUAAAUAGUCUGCAUGCCGCCGGGCGCCAUGCCUGCAGGUCGACUCUAGAAAACAUG,binding signal,[5],4.71 log2 enrichment (interaction score)
same,binding signal,[9],1.97 log2 enrichment (interaction score)
same,binding signal,[10],1.52 log2 enrichment (interaction score)
same,binding signal,[11],3.61 log2 enrichment (interaction score)
same,binding signal,[12],3.32 log2 enrichment (interaction score)
same,binding signal,[13],6.29 log2 enrichment (interaction score)
same,binding signal,[14],3.03 log2 enrichment (interaction score)
same,binding signal,[15],2.26 log2 enrichment (interaction score)
same,binding signal,[16],2.44 log2 enrichment (interaction score)
GGCUAGAACUAGUGGAUCCCCCGGCGCCCGGCGGCUCGAGCCCGGGUAAGUGUACAUAGUCUGCAUGCCGCCGGGCGCCAUGCCUGCAGGUCGACUCUAGAAAACAUG,binding signal,[10],3.14 log2 enrichment (interaction score)
GGCUAGAACUAGUGGAUCCCCCGGCGCCCGGCGGCUCGAGCCCGGGUAAGUUUAAAUAGUCUGCAUGCCGCCGGGCGCCAUGCCUGCAGGUCGACUCUAGAAAACAUG,binding signal,[3],2.98 log2 enrichment (interaction score)
same,binding signal,[17],4.45 log2 enrichment (interaction score)
GGCUAGAACUAGUGGAUCCCCCGGCGCCCGGCGGCUCGAGCCCGGGUAAGCGUAAAUAGUCUGCAUGCCGCCGGGCGCCAUGCCUGCAGGUCGACUCUAGAAAACAUG,binding signal,[14],4.69 log2 enrichment (interaction score)
same,binding signal,[18],2.53 log2 enrichment (interaction score)
GGCUAGAACUAGUGGAUCCCCCGGCGCCCGGCGGCUCGAGCCCGGGUAAGUGUGAAUAGUCUGCAUGCCGCCGGGCGCCAUGCCUGCAGGUCGACUCUAGAAAACAUG,binding signal,[16],2.59 log2 enrichment (interaction score)
GGCUAGAACUAGUGGAUCCCCCGGCGCCCGGCGGCUCGAGCCCGGGUAAGUGUAUAUAGUCUGCAUGCCGCCGGGCGCCAUGCCUGCAGGUCGACUCUAGAAAACAUG,binding signal,[19],4.92 log2 enrichment (interaction score)
same,binding signal,[10],4.15 log2 enrichment (interaction score)
GGCUAGAACUAGUGGAUCCCCCGGCGCCCGGCGGCUCGAGCCCGGGUAAGUGAAAAUAGUCUGCAUGCCGCCGGGCGCCAUGCCUGCAGGUCGACUCUAGAAAACAUG,binding signal,[11],2.45 log2 enrichment (interaction score)
same,binding signal,[13],0.48 log2 enrichment (interaction score)
GGCUAGAACUAGUGGAUCCCCCGGCGCCCGGCGGCUCGAGCCCGGGUAAGUGUAAAUCGUCUGCAUGCCGCCGGGCGCCAUGCCUGCAGGUCGACUCUAGAAAACAUG,binding signal,[1],8.29 log2 enrichment (interaction score)
GGCUAGAACUAGUGGAUCCCCCGGCGCCCGGCGGCUCGAGCCCGGGUAAGUGUCAAUAGUCUGCAUGCCGCCGGGCGCCAUGCCUGCAGGUCGACUCUAGAAAACAUG,binding signal,[20],3.85 log2 enrichment (interaction score)
same,binding signal,[5],5.4 log2 enrichment (interaction score)
same,binding signal,[9],5.78 log2 enrichment (interaction score)
same,binding signal,[6],3.2 log2 enrichment (interaction score)
